Measurements as given in PubChem BioAssay AID504652 (National Center for Advancing Translational Sciences (NCATS), 2011).
Screen size: about 360,000 compounds; about 11,000 (3.1%) were called active. Cut-off read from the data, not from the text of the source: active = activity change below about -30%; inactive = the rest. Many of the other results were omitted from the sample, so actives are more common in it than they were.
% is set by controls: 0 for no effect and ±100 for the full control effect.

The molecules below were run against D(1A) dopamine receptor (Homo sapiens) (UniProt P21728) (assay: Antagonist of Human D 1 Dopamine Receptor: qHTS). Conditions: HEK293 TREx D1 cells, calcium flux, dopamine EC80; at 10 µM; stronger effect = lower value.
D(1A) dopamine receptor (Homo sapiens), sequence (P21728 whole entry, looked up): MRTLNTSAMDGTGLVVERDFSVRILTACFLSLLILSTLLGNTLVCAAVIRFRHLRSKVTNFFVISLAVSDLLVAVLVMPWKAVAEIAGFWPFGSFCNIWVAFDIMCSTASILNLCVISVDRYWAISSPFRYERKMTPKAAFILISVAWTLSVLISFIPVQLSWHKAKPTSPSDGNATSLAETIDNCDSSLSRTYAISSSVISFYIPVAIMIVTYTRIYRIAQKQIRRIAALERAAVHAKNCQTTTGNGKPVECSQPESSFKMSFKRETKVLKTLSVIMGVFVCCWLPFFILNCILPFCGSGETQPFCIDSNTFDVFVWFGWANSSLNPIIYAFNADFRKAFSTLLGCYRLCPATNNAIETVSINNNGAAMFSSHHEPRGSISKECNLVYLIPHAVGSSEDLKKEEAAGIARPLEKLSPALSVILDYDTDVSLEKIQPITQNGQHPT
Method in brief: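 Calcium flux readout: force-coupled, inducible Hek293 Trex D1 line, cells induced overnight at 30 C with tetracycline, dye-loaded 30–90 min at RT. Antagonism scored against EC80 dopamine challenge given 180 s after compound.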
With `Cc1cccc(-c2nc(SCC(=O)Nc3cc(C)on3)c3c(=O)n(C)c(=O)n(C)c3n2)c1` the activity change, negative = inhibition was -1.46% (inactive).
In the case of `CC(C)C(=O)Nc1nc2c(s1)CC(C(C)(C)C)CC2` (stereo not given), the activity change, negative = inhibition is reported as 7.11% (inactive).
In the case of `Cc1ccc2nc(-c3ccc(SCC(=O)Nc4cc(C)on4)nc3)[nH]c2c1`, the activity change, negative = inhibition is reported as -40.5% (active).
With `CCC1=Nc2cc(C(=O)NCCCN3CCOCC3)ccc2Sc2ccc(Br)cc21` the activity change, negative = inhibition was 11% (inactive).
With `COc1ccc(NC(=O)C2=NNC(=O)CC2)cc1S(=O)(=O)N1CCCCC1` the activity change, negative = inhibition was -34.7% (active).
`COc1ccccc1CCNS(=O)(=O)c1cc2c3c(c1)C(C)C(=O)N3CCC2` (stereo not given) was tested, and the activity change, negative = inhibition was -6.83% (inactive).
In the case of `CNC(=O)c1ccc(-c2nc(CN3CCc4ccccc43)c(C)o2)cc1`, the activity change, negative = inhibition is reported as 6.56% (inactive).
In the case of `CN(Cc1ccccc1)C(=O)COc1ccccc1`, the activity change, negative = inhibition is reported as 2.23% (inactive).
`COc1ccc(NC(=O)Cn2c(=O)n(Cc3ccc(C(=O)NCc4ccccc4Cl)cc3)c(=O)c3ccccc32)cc1` was tested, and the activity change, negative = inhibition was -5.19% (inactive).
With `COc1ccc(-n2nnnc2SCC(=O)c2ccc(OC)c(OC)c2)cc1` the activity change, negative = inhibition was 16.4% (inactive).
For `Cc1ccc(N(CC(=O)NCc2ccc(Cl)cc2)S(=O)(=O)N(C)C)cc1`, the activity change, negative = inhibition was 27% (inactive).
With `Cc1ccc(N(C(=O)Cc2cccs2)C(C(=O)NCC2CCCO2)c2ccncc2)cc1` (stereo not given) the activity change, negative = inhibition was -0.595% (inactive).
With `COc1cccc(C(=O)NC2=NC(c3ccc(N(C)C)cc3)CC(=O)N2)c1` (stereo not given) the activity change, negative = inhibition was -6.47% (inactive).
In the case of `CCCCCn1c(CCNC(=O)c2ccc(F)cc2)nc2ccccc21`, the activity change, negative = inhibition is reported as -29.3% (inactive).
For `Cc1ccc(C(=O)N2CCN(S(=O)(=O)N3CCOCC3)CC2)cc1`, the activity change, negative = inhibition was -3.63% (inactive).
For `Cn1c(=O)c2c(nc(Oc3ccc(C#N)cc3)n2Cc2ccc(Cl)cc2Cl)n(C)c1=O`, the activity change, negative = inhibition was 17.3% (inactive).
For `COc1cc(C(=O)NNC(=O)c2ccc(S(=O)(=O)N3CCCCC3)cc2)cc(OC)c1OC`, the activity change, negative = inhibition was -4.12% (inactive).
In the case of `COc1ccccc1OCc1ccc(C(=O)NC(C)c2ccccc2)o1` (stereo not given), the activity change, negative = inhibition is reported as 10.5% (inactive).
In the case of `CCOC(=O)[C@@H]1[C@H]2COc3cc(OC)ccc3[C@H]2N2C(=O)N(c3ccc(F)cc3)C(=O)[C@]12C`, the activity change, negative = inhibition is reported as -0.628% (inactive).
`Cc1cccc(S(=O)(=O)c2cn(Cc3ccccc3)c3cc(N4CCOCC4)c(F)cc3c2=O)c1` was tested, and the activity change, negative = inhibition was 0.0166% (inactive).
In the case of `Cc1cc(NC(=O)Nc2ccc(Cl)cc2)n(-c2ccccc2)n1`, the activity change, negative = inhibition is reported as -15.2% (inactive).
With `COc1ccc(C(=O)C2CCCN(C(=O)c3cnsn3)C2)c(C)c1` (stereo not given) the activity change, negative = inhibition was 22.1% (inactive).
In the case of `CCOc1ccc(NC(=O)c2c(NC(=O)Cc3ccccc3)sc3c2CCC(C)C3)cc1` (stereo not given), the activity change, negative = inhibition is reported as 11.2% (inactive).
`CCOc1ccc(CNC(=O)C2CCN(c3nnc(-n4cccc4CNc4ccc(C)cc4)s3)CC2)cc1OC` was tested, and the activity change, negative = inhibition was 4.12% (inactive).
For `CSc1ccc(CCNC(=O)c2cc(C)nc3c2c(C)nn3-c2cccc(F)c2)cc1`, the activity change, negative = inhibition was -11.8% (inactive).
With `Cc1nc(SCC(=O)N2CCN(c3ccccc3)CC2)[nH]c(=O)c1C` the activity change, negative = inhibition was -2.36% (inactive).
In the case of `COc1ccc(CC(=O)Nc2nnc3n2CCS3)cc1OC`, the activity change, negative = inhibition is reported as 29.1% (inactive).
`Cn1c(=O)nc2n(-c3ccc(Br)cc3)c3cccc(Cl)c3cc-2c1=O` was tested, and the activity change, negative = inhibition was -15.6% (inactive).
With `COc1cccc2cc(-c3nc(Cl)c4c5c(sc4n3)CC(C)CC5)c(=O)oc12` (stereo not given) the activity change, negative = inhibition was 7.27% (inactive).
In the case of `Cc1cc(C(=O)N/N=C/c2ccc(O)c([N+](=O)[O-])c2)c(C)n1-c1ccc(F)cc1`, the activity change, negative = inhibition is reported as -30% (active).
With `CCOC(=O)COc1nc(C)cc(C(F)(F)F)c1C#N` the activity change, negative = inhibition was -9.55% (inactive).
In the case of `CCc1ccc(CNCc2c(C(=O)O)n(Cc3ccc(F)cc3Cl)c3cc(OC)ccc23)cc1`, the activity change, negative = inhibition is reported as 6.05% (inactive).
With `Cc1cc(C)cc(NC(=O)CSc2oc(-c3ccccc3)nc2S(=O)(=O)c2ccc(Cl)cc2)c1` the activity change, negative = inhibition was -12.1% (inactive).
In the case of `CCOC(=O)c1ccccc1NC(=O)c1sc2nc(-c3ccc(F)cc3)cn2c1C`, the activity change, negative = inhibition is reported as 6.46% (inactive).
For `COc1cccc(-c2nc(S(=O)(=O)c3ccc(C)cc3)c(NCc3ccccc3)o2)c1`, the activity change, negative = inhibition was 24.7% (inactive).
For `CCC1(C)Cc2c(sc3[nH]c(=S)n(Cc4ccccc4)c(=O)c23)CO1` (stereo not given), the activity change, negative = inhibition was -1.45% (inactive).
`COC(=O)c1sccc1NC(=S)Nc1ccc(C)cc1` was tested, and the activity change, negative = inhibition was -32.4% (active).
With `COc1ccc(N2CCN(C3=NS(=O)(=O)C(c4cccc(Br)c4)=C3C)CC2)cc1` the activity change, negative = inhibition was -8.66% (inactive).
With `COc1cc(NC(=O)c2cc(C3CC3)nc3c2c(C)nn3-c2ccccc2)cc(OC)c1` the activity change, negative = inhibition was 0.344% (inactive).
With `CC(=O)NC1=NN(C(C)=O)C(C)(CCS(=O)(=O)c2ccc(Cl)c(Cl)c2)S1` (stereo not given) the activity change, negative = inhibition was -39.7% (active).
With `CC(=O)Cn1cnc2c(cnn2-c2ccccc2)c1=O` the activity change, negative = inhibition was -39.3% (active).
For `Cc1cccc(Cn2c(=O)n(CCC(=O)NCCc3ccc(Cl)cc3)c(=O)c3sccc32)c1`, the activity change, negative = inhibition was -1.13% (inactive).
In the case of `COc1cccc(-c2nc(CS(=O)(=O)CC(=O)N3CCN(c4cc(C)ccc4C)CC3)c(C)o2)c1`, the activity change, negative = inhibition is reported as -16.9% (inactive).
With `CCOC(=O)c1c(NC(=O)c2cc(CC)on2)sc(C(C)=O)c1C` the activity change, negative = inhibition was -23.3% (inactive).
`COc1ccc(C2=NC(c3ccncc3)=Nc3ccc(Br)cc3N2)cc1` was tested, and the activity change, negative = inhibition was -11.7% (inactive).
With `COC(=O)[C@@H](NC(=O)Nc1cc(Cl)ccc1C)C(C)C` the activity change, negative = inhibition was -41.7% (active).
For `COc1cccc(NC(=O)CSc2cc(=O)n(C)c3ccc(Cl)cc23)c1`, the activity change, negative = inhibition was -17.9% (inactive).
With `C/C(=C\C(=O)c1ccccc1)Nc1cccc(O)c1` the activity change, negative = inhibition was -30.1% (active).
For `CCOc1ccc(Nc2oc(/C=C/c3ccc(F)cc3)nc2C#N)cc1`, the activity change, negative = inhibition was -2.32% (inactive).
In the case of `CC(=O)Nc1cc(C(=O)NCc2ccc(F)cc2)ccc1Sc1ccc(F)cc1`, the activity change, negative = inhibition is reported as 3.13% (inactive).
`CCOc1ccc(C(O)Cn2c(=N)n(CCN3CCCCC3)c3ccccc32)cc1` (stereo not given) was tested, and the activity change, negative = inhibition was 3.59% (inactive).
`COc1ccc(OCC(=O)OCCN(C)C)cc1` was tested, and the activity change, negative = inhibition was -9.23% (inactive).
`Clc1cccc(Cl)c1OCCOCCNCc1ccccc1` was tested, and the activity change, negative = inhibition was -39.7% (active).
For `CCOC(=O)C1CCCN(C(=O)c2cncc(Br)c2)C1` (stereo not given), the activity change, negative = inhibition was -9.23% (inactive).
For `O=C(Nc1ccccc1)O/N=C1/CCCc2occc21`, the activity change, negative = inhibition was 7.6% (inactive).
`COc1cccc(C2/C(=C(/O)c3ccncc3)C(=O)C(=O)N2CCCN(C)C)c1` (stereo not given) was tested, and the activity change, negative = inhibition was -21.5% (inactive).
`Oc1ccc(Cl)cc1C1C=C(c2ccc3c(c2)OCO3)NC(c2ccc(F)c(Br)c2)N1` (stereo not given) was tested, and the activity change, negative = inhibition was -22.1% (inactive).
`Cc1ccc(Cl)cc1-c1ccc(/C=N/n2cnnc2)o1` was tested, and the activity change, negative = inhibition was -37.1% (active).
`Cc1ccc2[nH]c(=O)c(CN(CCCN(C)C)C(=O)Nc3cccc(Cl)c3)cc2c1` was tested, and the activity change, negative = inhibition was -39.7% (active).
For `O=C(CSc1n[nH]c(-c2cccnc2)n1)Nc1ccnc2ccccc12`, the activity change, negative = inhibition was -30.8% (active).
With `COc1cccc(NC(=O)CN(C)C(=O)c2ccccc2CCc2ccccc2)c1` the activity change, negative = inhibition was 3.89% (inactive).
In the case of `O=S(=O)(NCC1CC1)c1ccc(F)c(Cl)c1`, the activity change, negative = inhibition is reported as -3.94% (inactive).
With `CCOc1ccc(NC(=O)c2cc3c(=O)n(Cc4cccs4)ccc3nc2C)cc1` the activity change, negative = inhibition was 2.95% (inactive).
For `CCOc1ccccc1NC(=O)Cn1c(=O)n(Cc2ccccc2)c(=O)c2c(C)c(C(=O)N(C)C)sc21`, the activity change, negative = inhibition was -72.6% (active).
`O=[S+]([O-])(c1ccc2c(c1)OCCO2)N1CCN([S+](=O)([O-])c2c(Cl)cc(Cl)cc2Br)CC1` was tested, and the activity change, negative = inhibition was -16.4% (inactive).
With `Cc1cc(OCCCN2CCN(Cc3ccccc3)CC2)ccc1[N+](=O)[O-]` the activity change, negative = inhibition was -35.7% (active).
In the case of `O=C(c1ccc(Cl)cc1)c1ccc(OCC(O)CN2CCCCC2)cc1` (stereo not given), the activity change, negative = inhibition is reported as -13.7% (inactive).
In the case of `Cc1cccc(N2CCN(c3ccc(C(=O)O)cc3NC(=O)c3ccccc3F)CC2C)c1` (stereo not given), the activity change, negative = inhibition is reported as 20.1% (inactive).
`O=C(Nc1ccc2c(c1)OCCO2)c1ccoc1` was tested, and the activity change, negative = inhibition was 15.7% (inactive).
For `COc1ccc([C@@H]2[C@@H]3C(=O)N(C(C)(C)C)C(=O)[C@@H]3[C@]3(Cc4ccccc4)C(=O)N(c4cccc(Br)c4)C(=O)N23)cc1`, the activity change, negative = inhibition was -34.9% (active).
In the case of `C#CCOCCOCCOCCNc1nc(N2CCN(C(=O)[C@H](CCC(=O)O)n3cc(C(N)CO)nn3)CC2)nc(N2CCN(C(=O)[C@H](CCCCN)n3cc(C(N)[C@H](C)CC)nn3)CC2)n1` (stereo not given in full), the activity change, negative = inhibition is reported as -39.7% (active).
With `COc1ccc(C(=O)NC(C)CCc2ccccc2)c(OC)c1` (stereo not given) the activity change, negative = inhibition was -36.3% (active).
`CCCCC(=O)OC1=CN(Cc2ccccc2)S(=O)(=O)c2ccccc21` was tested, and the activity change, negative = inhibition was -18.6% (inactive).
With `CC(=O)Cc1nsc(NC(=O)c2ccc(Cl)cc2Cl)n1` the activity change, negative = inhibition was -11.9% (inactive).
`COC(=O)c1ccc(Oc2nc(NC(C)C)nc(SC)n2)cc1` was tested, and the activity change, negative = inhibition was -9.38% (inactive).
`O=C(CSc1nnc(-c2cccnc2)n1Cc1ccco1)c1ccc(Cl)c(Cl)c1` was tested, and the activity change, negative = inhibition was 18.2% (inactive).
With `COc1ccc(-n2cc(-c3ccccc3)c3c(=S)nc[nH]c32)cc1` the activity change, negative = inhibition was -0.706% (inactive).
For `O=S(=O)(c1ccc(Cl)cc1)c1nnn2c1nc(NC1CCCC1)c1sccc12`, the activity change, negative = inhibition was -19.7% (inactive).
In the case of `CCOC(=O)CSc1nnc(NC(=O)c2cccc(S(=O)(=O)N3CCCCC3)c2)s1`, the activity change, negative = inhibition is reported as -31.1% (active).
In the case of `COc1ccc(NC(=O)CSc2nc3ccccc3[nH]2)cc1`, the activity change, negative = inhibition is reported as 7.52% (inactive).
For `Cc1ccc(CN2CCC(n3nccc3NC(=O)CCCc3ccccc3)CC2)o1`, the activity change, negative = inhibition was 3.11% (inactive).
With `c1ccc(-c2cc3c(NCC4COc5ccccc5O4)ncnc3s2)cc1` (stereo not given) the activity change, negative = inhibition was -18.9% (inactive).
`Cc1ccc(-c2nnc(SCC(=O)NCc3ccccc3)nc2-c2ccc(C)cc2)cc1` was tested, and the activity change, negative = inhibition was -16.8% (inactive).
`CCn1cc(C(=O)OCC(=O)Nc2cc(C)cc(C)c2)c(=O)c2ccc(C)nc21` was tested, and the activity change, negative = inhibition was 7.91% (inactive).
With `CC(C)C[C@H](CO)Nc1nc(N(C)c2cccc(Cl)c2)c2ncn(C(C)C)c2n1` the activity change, negative = inhibition was -34% (active).
For `Cc1ccc(C(=O)Nc2ccc(OCc3cc(=O)n4c5c(sc4n3)CCCC5)cc2)cc1`, the activity change, negative = inhibition was -13.4% (inactive).
For `Cn1cccc1C(=O)NNC(=O)COc1ccc(Br)cc1`, the activity change, negative = inhibition was 16.4% (inactive).
In the case of `CCOC(=O)c1ccc(NC(=O)CCS(=O)(=O)c2ccc(C)cc2)cc1`, the activity change, negative = inhibition is reported as 2.9% (inactive).
In the case of `CSc1nc(=O)c2c(n1C)NC(=O)CC2c1ccccc1OC(C)C` (stereo not given), the activity change, negative = inhibition is reported as 2.77% (inactive).
In the case of `COc1ccc(C)cc1S(=O)(=O)NC1CCCCC1`, the activity change, negative = inhibition is reported as 2.79% (inactive).
